According to the supplement of paper PMC6555819:

Assays:
Assay in all cases: PBM binding z-score (relative to random genomic background probes); higher = stronger binding; sequences stand for … in GC…GCGATTGACAGCGTAGAATGAAGG
[1] = system: PPARg:RXRa DBDmut IVT, anti-RXR (DBD mutation: RXRa K156A/R161A, NR concentration 270 nM, RXRa partner concentration 90 nM)
Outline: (§1)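 On custom Agilent 4×180K arrays, double-stranded probes with 34-nt variable regions carried direct-repeat seeds, single-nucleotide variants, half-site ablations or random human genomic background. Ligand-free nuclear receptor dimers were applied for 1 h, and binding was read with antibodies against each partner (one per run). Binding z-scores come from regression-normalized fluorescence, with the random background probes as reference.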

[2] = system: PPARg:RXRa IVT, anti-PPARg (NR concentration 270 nM, RXRa partner concentration 90 nM)
Outline: as §1

[3] = system: PPARg DBDmut:RXRa IVT, anti-PPARg (DBD mutation: PPARg1 K132A/R137A, NR concentration 270 nM, RXRa partner concentration 90 nM)
Outline: as §1

[4] = system: PPARg DBDmut IVT, anti-PPARg (DBD mutation: PPARg1 K132A/R137A, NR concentration 270 nM)
Outline: as §1

[5] = system: PPARg homodimer (NR concentration 180 nM)
Outline: as §1

[6] = system: PXR:RXRa (NR concentration 270 nM, RXRa partner concentration 90 nM)
Outline: as §1

[7] = system: PXR homodimer (NR concentration 270 nM)
Outline: as §1

[8] = system: RARa:RXR (NR concentration 270 nM, RXRa partner concentration 90 nM)
Outline: as §1

[9] = system: RARa homodimer (NR concentration 270 nM)
Outline: as §1

[10] = system: RARb:RXRa (NR concentration 270 nM, RXRa partner concentration 90 nM)
Outline: as §1

[11] = system: RARb homodimer (NR concentration 270 nM)
Outline: as §1

[12] = system: RARg:RXRa (NR concentration 270 nM, RXRa partner concentration 90 nM)
Outline: as §1

[13] = system: RARg homodimer (NR concentration 270 nM)
Outline: as §1

[14] = system: RXRa DBDmut IVT, anti-RXR (DBD mutation: RXRa K156A/R161A, NR concentration 90 nM)
Outline: as §1

[15] = system: RXRa homodimer (NR concentration 180 nM)
Outline: as §1

[16] = system: THRa:RXRa (NR concentration 90 nM, RXRa partner concentration 90 nM)
Outline: as §1

[17] = system: THRa homodimer (NR concentration 90 nM)
Outline: as §1

[18] = system: VDR:RXRa (NR concentration 270 nM, RXRa partner concentration 90 nM)
Outline: as §1

[19] = system: VDR homodimer (NR concentration 270 nM)
Outline: as §1

Sequence | PBM binding z-score [1] | PBM binding z-score [2] | PBM binding z-score [3] | PBM binding z-score [4] | PBM binding z-score [5] | PBM binding z-score [6] | PBM binding z-score [7] | PBM binding z-score [8] | PBM binding z-score [9] | PBM binding z-score [10] | PBM binding z-score [11] | PBM binding z-score [12] | PBM binding z-score [13] | PBM binding z-score [14] | PBM binding z-score [15] | PBM binding z-score [16] | PBM binding z-score [17] | PBM binding z-score [18] | PBM binding z-score [19]
CCTACTGGGCCAAGAAAGGTCATTGATTCAGTGA | 3.49 | 3.92 | -0.232 | 0.143 | 2.98 | 5.1 | 1.18 | 5.31 | 1.75 | 3.89 | 4.44 | 3.99 | 3.46 | 0.261 | 4.4 | 3.43 | 0.419 | 3.68 | 2.23
GCAGACAGGTGAAACGCAGGTAACTCGGGGTGGC | 0.722 | 0.559 | -0.371 | -1.17 | -0.333 | 0.0221 | -0.587 | 0.361 | -1.06 | 0.754 | 0.185 | 0.966 | 0.131 | -0.847 | 0.633 | 1.55 | -0.0919 | -0.198 | -0.486
TCTATTAGTTGAAAGGCAACCGACGAGTCCGTTT | 2.63 | 0.0769 | 0.573 | -0.131 | 1.05 | 0.694 | 0.704 | 0.467 | 1.11 | 0.44 | -0.227 | 0.248 | 0.111 | 1.66 | 0.759 | 0.0956 | 0.0862 | 0.899 | 1.08
GCAGACAGGTGAAACGCAGGTAACTCAGGGTGGC | 0.989 | 0.639 | -1.03 | -0.587 | -0.666 | -0.437 | -0.625 | 0.284 | -0.853 | 0.575 | 0.13 | 0.712 | 0.0344 | -0.777 | 0.519 | 1.42 | -0.615 | -0.544 | -0.666
ACTAGCAGGCCAAGTTTGGGTCATTCAAACAAAG | 0.974 | 1.1 | -0.68 | -0.939 | 0.745 | 1.08 | -0.0146 | 1.73 | -0.276 | 1.69 | 2.24 | 2.22 | 1.29 | -0.125 | 0.803 | 2.55 | 0.849 |  | 0.69
TCTAGCAGGCCAGAGCGTCACTCAAGAGGTACGG | 0.578 | -0.464 | -0.145 | -0.832 | -1.42 | -0.785 | -0.819 | -0.492 | -0.772 | -0.306 | -0.99 | -0.32 | -0.282 | -0.0985 | -0.0625 | -1.43 | -1.22 | -0.608 | -0.792
CCGACTGGGGCAAAGGTTTCCATACTCAGTACGA | 5.1 | 4.87 | -0.186 | -0.49 | 0.0767 | -0.0306 | -0.339 | 0.0342 | -0.339 | 0.737 | 0.438 | 0.385 | 0.445 | 0.213 | 0.448 | -0.0772 | -0.282 | -0.277 | -0.026
TCTTGTACATCAACAGGAGGTTAAGAAAGATCGA | 1.52 | 0.927 | 1.32 | 1.51 | -0.544 | 0.873 | 0.161 | 1.09 | 0.409 | 0.66 | 0.799 | 0.549 | 0.344 | 0.744 | 0.927 | 0.755 | -0.281 | 0.977 | 0.136
ATACCAAGGTGATCGTGAGGTCGTGGATACTAAC | 0.55 | 1.38 | 0.414 | 0.297 | 1.2 | 2.53 | 0.492 | 3.03 | 0.48 | 1.65 | 1.77 | 2.71 | 0.919 | 0.217 | 2.04 | 3.62 | 2.99 | 2.84 | 1.78
ACTAGCAGGCCAAATTTGGGTCACTCAAACAAAG | 2.87 | 4.17 | 0.302 | 0.302 | 0.993 | 0.803 | -0.346 | 1.72 | -0.199 | 1.54 | 2.36 | 2.39 | 1.39 | 0.0631 | 0.936 | 2.45 | 0.758 |  | -0.0164
GATACCGGGTCAAGGCCAGAGTACGCGTATTGAT | 2.4 | 4.67 | 0.967 | 0.0234 | 0.895 | 2.62 | 0.124 | 2.97 | 0.054 | 3.9 | 3.05 | 4.34 | 3.93 | 0.478 | 4.58 | 3.49 | 1.25 | 3.11 | 1.07
CCTGCTAGGTCATGGTCAGCTTATCTACAGTATG | 4.34 | 3.48 | 0.0412 | -0.178 | 1.32 | 1.35 | -0.301 | 2.36 | 0.172 | 3.81 | 3.15 | 3.67 | 4.7 | 1.86 | 3.01 | 2.97 | 1.52 | 1.54 | 0.201
CCAGATAGGTGAGAAGGTAACTCAGCCTCGATTA | 2.53 | 1.72 | -0.37 | -0.16 | 1.05 | 0.0792 | 0.177 | 0.307 | 0.419 | 0.76 | 0.492 | 0.647 | 0.649 | 0.238 | 0.44 | 0.177 | -0.0242 | 0.254 | -0.157
GCGACTGGGGCATTAGCAGGTTACCATAACTTAA | 3.92 | 2.83 | -0.21 | -0.476 | 0.463 | -0.152 | -0.13 | 0.182 | -0.164 | 0.559 | 0.877 | 0.345 | 0.226 | 0.29 | 0.0797 | 0.892 | 0.101 | -0.196 | -0.236
ACTAGCAGGCCAAGTTTGGGTCACACAAACAAAG | 0.756 | 1.65 | 0.166 | -0.339 | 0.789 | 1.07 | -0.0733 | 1.95 | -0.318 | 1.91 | 2.17 | 2.66 | 1.73 | -0.304 | 1.44 | 2.67 | 1.04 | 0.933 | 0.103
